Active and inactive are the calls of the source. The calls were made as follows: active = hit-call score of the fitted dose curve at least 0.9, where 1 is the maximum; inactive = score below 0.9.

What all share (conditions): mRNA level, 48 h; actives raise or lower the signal
Read-out in assay [1]: Bcl-2 (BID) gene, BID (gene 637)
Description: LTEA_HepaRG_BID: Life Technologies and Expression Analysis (LTEA) Assay for Bcl-2 (BID) gene using HepaRG (AID 2283476). In a few lines:
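Duplicate 48 h treatments of HepaRG cells in serum-free induction medium spanned 100 uM downward in half-log steps, 0.5% DMSO. Transcript change quantified by qRT-PCR against three housekeeping genes, fitted up or down versus DMSO.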

Read-out in the next assay: Caspase-3 (Homo sapiens) (UniProt P42574)
Description: LTEA_HepaRG_CASP3: Life Technologies and Expression Analysis (LTEA) Assay for cysteine-aspartic acid protease (CASP3) using HepaRG (AID 2283477). In a few lines: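 Expression of CASP3 was quantified by TaqMan qRT-PCR against three housekeeping genes (ACTB, GAPDH, POLR2A), bidirectionally versus 0.5% DMSO. HepaRG cultures received compounds in duplicate, top 100 uM with half-log steps, for 48 h in serum-free induction medium.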

Read-out in assay [2]: cysteine-aspartic acid protease (CASP8), CASP8 (gene 841)
Description: LTEA_HepaRG_CASP8: Life Technologies and Expression Analysis (LTEA) Assay for cysteine-aspartic acid protease (CASP8) using HepaRG (AID 2283480). In a few lines:
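CASP8 transcript measured by TaqMan qRT-PCR with ACTB/GAPDH/POLR2A normalization, after 48 h chemical exposure of HepaRG cells in serum-free induction medium. Eight concentrations, top 100 uM, half-log steps, 0.5% DMSO vehicle; fits in both directions versus DMSO.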

Read-out in assay [3]: DNA damage-inducible transcript 3 (DDIT3), DDIT3 (gene 1649)
Description: LTEA_HepaRG_DDIT3: Life Technologies and Expression Analysis (LTEA) Assay for DNA damage-inducible transcript 3 (DDIT3) using HepaRG (AID 2283488). The method in brief:
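DDIT3 transcript was quantified by qRT-PCR with ACTB/GAPDH/POLR2A normalization after 48 h chemical treatment of differentiated HepaRG cells in 0.5% DMSO. Dosing was eight-point, half-log, top 100 uM, duplicate wells. Curves fitted bidirectionally versus DMSO.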

Read-out in assay [4]: Pro-epidermal growth factor (Homo sapiens) (UniProt P01133)
Description: LTEA_HepaRG_EGF: Life Technologies and Expression Analysis (LTEA) Assay for Epidermal growth factor (EGF) using HepaRG (AID 2283489). The method in brief:
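EGF transcript measured by Fluidigm TaqMan qRT-PCR with three housekeeping genes for normalization, 48 h after dosing HepaRG cultures in duplicate (top 100 uM, half-log steps, 0.5% DMSO vehicle). Gain or loss relative to DMSO fitted.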

Read-out in assay [5]: Early growth response protein 1 (EGR1) transcription factor, EGR1 (gene 1958)
Description: LTEA_HepaRG_EGR1: Life Technologies and Expression Analysis (LTEA) Assay for Early growth response protein 1 (EGR1) transcription factor using HepaRG (AID 2283490). In a few lines:
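EGR1 transcript levels quantified by qRT-PCR (Fluidigm arrays) against three housekeeping genes after 48 h chemical exposure of HepaRG cells. Eight-point half-log series topping at 100 uM, 0.5% DMSO vehicle, analyzed for gain or loss.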

Read-out in assay [6]: Ezrin (EZR), EZR (gene 7430)
Description: LTEA_HepaRG_EZR: Life Technologies and Expression Analysis (LTEA) Assay for Ezrin (EZR) using HepaRG (AID 2283491). The method in brief: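 Read-out is EZR transcript level by qRT-PCR, normalized to three housekeeping genes and fitted bidirectionally against the DMSO control. Human HepaRG cells received test chemicals for 48 h at eight half-log concentrations up to 100 uM in 0.5% DMSO.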

Read-out in assay [7]: Fatty Acid-Binding Protein 1 (FABP1), FABP1 (gene 2168)
Description: LTEA_HepaRG_FABP1: Life Technologies and Expression Analysis (LTEA) Assay for Fatty Acid-Binding Protein 1 (FABP1) using HepaRG (AID 2283494). In a few lines: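 FABP1 expression by TaqMan qRT-PCR, normalised to three housekeeping genes, in HepaRG cells after 48 h chemical treatment. Eight-point half-log series topping at 100 uM in 0.5% DMSO, duplicates; gain or loss fitted relative to vehicle.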

Read-out in assay [8]: Cytochrome P450 (CYP24A1), CYP24A1 (gene 1591)
Description: LTEA_HepaRG_CYP24A1: Life Technologies and Expression Analysis (LTEA) Assay for Cytochrome P450 (CYP24A1) using HepaRG (AID 2283478). In a few lines:
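mRNA of CYP24A1 quantified by TaqMan qRT-PCR (ACTB/GAPDH/POLR2A normalization) after 48 h chemical exposure of HepaRG cells, top concentration 100 uM, half-log steps, 0.5% DMSO vehicle, duplicates. Curves fitted bidirectionally against DMSO baseline.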

Read-out in assay [9]: Cytochrome P450 (CYP1A2), CYP1A2 (gene 1544)
Description: LTEA_HepaRG_CYP1A2: Life Technologies and Expression Analysis (LTEA) Assay for Cytochrome P450 (CYP1A2) using HepaRG (AID 2283479). In a few lines: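 CYP1A2 transcript measured by TaqMan qRT-PCR against three housekeeping genes after 48-hour chemical exposure of HepaRG cells. Eight-point half-log series topping at 100 uM in 0.5% DMSO, duplicates; gain or loss fitted relative to vehicle.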

Read-out in assay [10]: Cytochrome P450 (CYP2B6), CYP2B6 (gene 1555)
Description: LTEA_HepaRG_CYP2B6: Life Technologies and Expression Analysis (LTEA) Assay for Cytochrome P450 (CYP2B6) using HepaRG (AID 2283481). The method in brief: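 CYP2B6 transcript level quantified by qRT-PCR against three housekeeping genes, fitted bidirectionally relative to DMSO. HepaRG cultures received chemicals for 48 h, 8-point half-log series from 100 uM in 0.5% DMSO, duplicate wells, serum-free induction medium.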

Read-out in assay [11]: Cytochrome P450 2C19 (Homo sapiens) (UniProt P33261)
Description: LTEA_HepaRG_CYP2C19: Life Technologies and Expression Analysis (LTEA) Assay for CYP2C19 using HepaRG (AID 2283482). The method in brief: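 CYP2C19 transcript levels by qRT-PCR, normalized to three housekeeping genes, in HepaRG cells after 48 h chemical exposure. Eight-point half-log series topping at 100 uM, 0.5% DMSO vehicle. Increases and decreases both fitted against DMSO.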

Read-out in the next assay: CYP2C8 (gene 1558)
Description: LTEA_HepaRG_CYP2C8: Life Technologies and Expression Analysis (LTEA) Assay for CYP2C8 using HepaRG (AID 2283483). In a few lines: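 CYP2C8 expression measured by TaqMan qRT-PCR and normalized to three housekeeping genes. HepaRG cultures were treated for 48 h with an eight-point half-log series topping at 100 uM, vehicle 0.5% DMSO, duplicates; fitted both directions against DMSO.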

Read-out in another assay: CYP2C9 (gene 1559)
Description: LTEA_HepaRG_CYP2C9: Life Technologies and Expression Analysis (LTEA) Assay for CYP2C9 using HepaRG (AID 2283484). The method in brief: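 CYP2C9 transcript level, quantified by TaqMan qRT-PCR against three housekeeping genes, was fitted bidirectionally relative to 0.5% DMSO. HepaRG cultures were treated 48 h, in duplicate, at eight half-log concentrations topping at 100 uM.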

Read-out in a further assay: CYP2E1 (gene 1571)
Description: LTEA_HepaRG_CYP2E1: Life Technologies and Expression Analysis (LTEA) Assay for CYP2E1 using HepaRG (AID 2283485). The method in brief: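 CYP2E1 transcript measured by Fluidigm qRT-PCR against three housekeeping genes in human HepaRG cells treated 48 h (top 100 uM, half-log steps, 0.5% DMSO vehicle). Gain or loss fitted relative to DMSO baseline.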

Read-out in the next assay: CYP4A11 (gene 1579)
Description: LTEA_HepaRG_CYP4A11: Life Technologies and Expression Analysis (LTEA) Assay for CYP4A11 using HepaRG (AID 2283486). The method in brief:
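Readout is CYP4A11 transcript level by qRT-PCR, normalized to three housekeeping genes and fitted bidirectionally against 0.5% DMSO. Human HepaRG cells were treated 48 h, in duplicate, with an 8-point half-log series topping at 100 uM.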

Read-out in assay [12]: Cytochrome P450 3A4 (Homo sapiens) (UniProt P08684)
Description: LTEA_HepaRG_CYP3A4: Life Technologies and Expression Analysis (LTEA) Assay for CYP3A4 using HepaRG (AID 2283487). In a few lines:
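HepaRG, 48 h exposure, 8-pt CRC from 100 uM (half-log), 0.5% DMSO, duplicates; serum-free induction medium. Readout: CYP3A4 mRNA, qRT-PCR, ACTB/GAPDH/POLR2A normalization. Bidirectional fit vs DMSO.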

Read-out in assay [13]: Cytochrome P450 3A7 (Homo sapiens) (UniProt P24462)
Description: LTEA_HepaRG_CYP3A7: Life Technologies and Expression Analysis (LTEA) Assay for CYP3A7 using HepaRG (AID 2283492). The method in brief: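 CYP3A7 transcript measured by qRT-PCR (ACTB, GAPDH, POLR2A normalization) after 48 h chemical exposure of HepaRG cells in duplicate. Eight half-log concentrations, maximum 100 uM, 0.5% DMSO vehicle; bidirectional curve fitting against DMSO baseline.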

Read-out in a further assay: CYP3A5 (gene 1577)
Description: LTEA_HepaRG_CYP3A5: Life Technologies and Expression Analysis (LTEA) Assay for CYP3A5 using HepaRG (AID 2283493). The method in brief:
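mRNA levels were quantified by qRT-PCR on Fluidigm arrays and normalized to three housekeeping genes. Differentiated HepaRG cells received 48 h exposure (top 100 uM, half-log steps, 0.5% DMSO vehicle, duplicate); bidirectional fitting versus DMSO.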

Read-out in assay [14]: Cytochrome P450 4A22 (Homo sapiens) (UniProt Q5TCH4)
Description: LTEA_HepaRG_CYP4A22: Life Technologies and Expression Analysis (LTEA) Assay for Cytochrome P450 4A22 (CYP4A22) using HepaRG (AID 2283495). The method in brief:
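Gene expression measured by qRT-PCR against three housekeeping genes (ACTB, GAPDH, POLR2A), with gain or loss fitted relative to 0.5% DMSO vehicle. HepaRG cultures received 48 h chemical treatment, top concentration 100 uM, half-log steps, duplicate wells.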

Chain of Cytochrome P450 3A4 (Homo sapiens) (P08684 whole entry, looked up): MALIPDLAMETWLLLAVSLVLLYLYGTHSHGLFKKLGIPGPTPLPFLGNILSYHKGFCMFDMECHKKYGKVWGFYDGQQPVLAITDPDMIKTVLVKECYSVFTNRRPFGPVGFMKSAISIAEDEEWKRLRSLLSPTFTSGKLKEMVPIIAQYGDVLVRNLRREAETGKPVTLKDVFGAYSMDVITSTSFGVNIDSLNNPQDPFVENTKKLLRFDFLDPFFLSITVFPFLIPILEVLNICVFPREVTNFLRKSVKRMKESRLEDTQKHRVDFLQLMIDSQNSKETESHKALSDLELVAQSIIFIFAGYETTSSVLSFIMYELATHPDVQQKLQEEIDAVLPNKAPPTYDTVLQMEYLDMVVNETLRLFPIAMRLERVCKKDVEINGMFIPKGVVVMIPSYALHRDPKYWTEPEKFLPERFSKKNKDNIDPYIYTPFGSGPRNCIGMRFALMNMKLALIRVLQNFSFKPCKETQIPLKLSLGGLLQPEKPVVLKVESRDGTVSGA
Chain of Cytochrome P450 2C19 (Homo sapiens) (P33261 whole entry, looked up): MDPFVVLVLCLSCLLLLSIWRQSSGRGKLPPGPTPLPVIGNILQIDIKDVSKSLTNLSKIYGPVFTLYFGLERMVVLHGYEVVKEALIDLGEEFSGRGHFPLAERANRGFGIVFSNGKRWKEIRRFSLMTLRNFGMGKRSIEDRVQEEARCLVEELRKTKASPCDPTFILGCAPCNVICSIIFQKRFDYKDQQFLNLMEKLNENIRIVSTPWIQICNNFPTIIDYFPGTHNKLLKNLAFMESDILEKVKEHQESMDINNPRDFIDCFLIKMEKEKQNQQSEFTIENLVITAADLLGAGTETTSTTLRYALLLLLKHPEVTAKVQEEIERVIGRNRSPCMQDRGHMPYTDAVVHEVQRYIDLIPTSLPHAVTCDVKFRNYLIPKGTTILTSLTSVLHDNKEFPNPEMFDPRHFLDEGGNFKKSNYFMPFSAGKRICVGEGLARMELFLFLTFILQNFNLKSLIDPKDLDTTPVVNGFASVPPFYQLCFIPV
Chain of Cytochrome P450 3A7 (Homo sapiens) (P24462 whole entry, looked up): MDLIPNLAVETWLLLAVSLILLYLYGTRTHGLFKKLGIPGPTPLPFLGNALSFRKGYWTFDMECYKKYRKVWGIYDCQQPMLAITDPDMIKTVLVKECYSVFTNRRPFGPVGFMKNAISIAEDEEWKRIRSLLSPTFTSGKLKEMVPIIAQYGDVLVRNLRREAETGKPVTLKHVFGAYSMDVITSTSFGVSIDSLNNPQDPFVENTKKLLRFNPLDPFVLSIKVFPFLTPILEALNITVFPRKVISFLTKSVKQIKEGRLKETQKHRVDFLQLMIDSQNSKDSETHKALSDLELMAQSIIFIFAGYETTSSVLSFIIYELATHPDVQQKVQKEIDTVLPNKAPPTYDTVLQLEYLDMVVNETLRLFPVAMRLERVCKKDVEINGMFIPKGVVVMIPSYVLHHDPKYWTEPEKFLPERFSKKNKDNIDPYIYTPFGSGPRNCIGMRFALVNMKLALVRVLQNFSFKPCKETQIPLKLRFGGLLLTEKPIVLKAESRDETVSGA
Chain of Caspase-3 (Homo sapiens) (P42574 whole entry, looked up): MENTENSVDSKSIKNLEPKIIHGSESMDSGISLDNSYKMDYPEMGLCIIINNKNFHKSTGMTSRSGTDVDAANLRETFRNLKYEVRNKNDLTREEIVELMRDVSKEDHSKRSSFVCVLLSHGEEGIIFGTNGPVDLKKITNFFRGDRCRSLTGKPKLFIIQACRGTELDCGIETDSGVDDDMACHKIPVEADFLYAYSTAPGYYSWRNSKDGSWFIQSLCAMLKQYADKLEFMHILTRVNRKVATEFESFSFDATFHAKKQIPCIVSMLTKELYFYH

Turning to `NC(=O)NO`, the result (in assay [1]; with Caspase-3 (Homo sapiens); in [2]; in assay [3]; in assay [4]; in [5]) was inactive. The molecule was classed as inactive in assay [6] and in assay [7].

Take `COc1ccc(-n2nc(C(F)F)cc2-c2ccc(S(C)=O)cc2)cc1` (stereo unspecified): the outcome (in assay [1]; in the assay with Caspase-3 (Homo sapiens); in assay [8]; in assay [2]; with CYP2C8 (gene 1558); with CYP2C9 (gene 1559)) was inactive. Besides, the molecule was called inactive (in assay [4]; in [5]; in assay [6]; in the assay with CYP3A5 (gene 1577); in assay [7]). Also, the AC50 (in general, the concentration at which the activity in the assay is half-maximal) in assay [9] is 50 µM (active); in assay [10], 13.4 µM (active); in assay [11], 26.8 µM (active); with CYP2E1 (gene 1571) it was 25 µM (active); with CYP4A11 (gene 1579), 68.8 µM (active); in assay [12] it was 17.1 µM (active). In addition, the results for the AC50 in assay [13] and in assay [14] were 19.3 µM (active) and 15.6 µM (active), respectively.

On to `Cn1cnc([N+](=O)[O-])c1Sc1ncnc2nc[nH]c12`, for which the call (in assay [1]; in the assay with Caspase-3 (Homo sapiens); in [8]; in assay [2]; in assay [4]; in assay [6]) was inactive. Further, the call with CYP3A5 (gene 1577) was inactive. For the same molecule, the AC50 is 0.9 µM (active) in assay [9]; 5.23 µM (active) in [10]; 7.61 µM (active) with CYP2C8 (gene 1558); 9.87 µM (active) with CYP2C9 (gene 1559); 1.45 µM (active) with CYP2E1 (gene 1571); 0.324 µM (active) with CYP4A11 (gene 1579). Further, the concentration at half-maximal activity (AC50) in assay [5] was 13 µM (active); in [7] it was 27 µM (active); in [14], 0.238 µM (active).

As to `O=C(CCCCCCCCc1cccnc1)N1CCC(C=C(c2ccccc2)c2ccccc2)CC1`, the molecule was classed as inactive (in [1]; in [8]; in [2]; in assay [4]; in assay [13]; with CYP3A5 (gene 1577)). For the same molecule, the AC50 is 61.9 µM (active) with Caspase-3 (Homo sapiens); 17 µM (active) in assay [9]; 12.3 µM (active) in assay [10]; 34.9 µM (active) in [11]; 29.7 µM (active) in the assay with CYP2C8 (gene 1558); 31.2 µM (active) with CYP2C9 (gene 1559). In addition, the AC50 with CYP2E1 (gene 1571) was 14.1 µM (active); with CYP4A11 (gene 1579) it was 12.6 µM (active); in [12], 32 µM (active); in assay [5] it was 12.2 µM (active); in assay [6], 13.1 µM (active); in assay [7], 26.9 µM (active). In assay [14], the half-maximal activity concentration (AC50) was 22.7 µM (active).

In the case of `CCCC(=O)OCC`, the molecule was classed as inactive (in assay [1]; with Caspase-3 (Homo sapiens); in assay [8]; in [9]; in assay [2]; in assay [10]). For the same molecule, the result (in assay [11]; in the assay with CYP2C8 (gene 1558); with CYP2C9 (gene 1559); with CYP2E1 (gene 1571); with CYP4A11 (gene 1579); in assay [12]) was inactive. Moreover, the molecule was called inactive (in assay [4]; in [5]; in assay [6]; in assay [13]; with CYP3A5 (gene 1577); in assay [7]). Moreover, the call in assay [14] was inactive.

Source of the values: PubChem BioAssay (EPA / NIEHS).
